According to PubChem BioAssay (Tox21):
Values joined by “and” are separate entries in the source; they are usually repeats but may differ in a detail not shown here. Identical values can stand only once. Inconclusive results are not listed. A call without a number means that no potency is given here. Some structures have more than one record in an assay (separate samples or runs), and their calls can disagree. Active and inactive are the calls of the source. Unless noted, the call rests on the fitted dose curve; in most records, active means well fitted curve in the direction sought with a large enough effect in the repeat runs; inconclusive means weak or mixed curves; inactive means no such curve, though single readings can be large; an effect the other way counts as inactive or inconclusive.

Tests used:
[1] = qHTS assay for small molecule agonists of the p53 signaling pathway (AID 651631; calls by dose curve; further: nearly all actives have a fitted effect of over 15% in size; further: potency means the concentration at half of the fitted maximal effect)
Method in brief: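 Readout was fluorescence from the LiveBLAzer FRET substrate, applied for 2 h at room temperature after 16 h compound exposure at 37 °C. Cells were the p53RE-bla HCT-116 line, with beta-lactamase driven by p53 response elements.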

[2] = qHTS assay for small molecule agonists of the p53 signaling pathway - cell viability (AID 651633; calls by dose curve; further: nearly all actives have a fitted effect of over 30% in size; further: potency means the concentration at half of the fitted maximal effect)
Method in brief: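 p53RE-bla cells, seeded at 4,000 per well and rested 5 h at 37 C/5% CO2, received compounds in DMSO for 16 h at 37 C. CellTiter-Glo was then added, and luminescence was read after 30 min at room temperature to gauge cytotoxicity.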

[3] = qHTS assay for small molecules that induce genotoxicity in human embryonic kidney cells expressing luciferase-tagged ATAD5 - cell viability (AID 651634; calls by dose curve; further: nearly all actives have a fitted effect of over 25% in size; further: potency means the concentration at half of the fitted maximal effect)
Method in brief: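 Fluorescence from CellTiter-Fluor, reporting protease activity within live cells, served as the viability read-out. HEK293T cells carrying luciferase-tagged ATAD5 had been treated with compound for 15.5 hr at 37C.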

[4] = qHTS assay for small molecule disruptors of the mitochondrial membrane potential - cell viability (AID 720634; calls by dose curve; further: nearly all actives have a fitted effect of over 20% in size; further: potency means the concentration at half of the fitted maximal effect)
Method in brief: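 Cells: HepG2, 2,000/well, attached overnight. Compound 1 hr, 37 C/5% CO2. +m-MPI dye, +CellTiter-Glo 30 min RT. Readout: luminescence (ATP).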

[5] = qHTS assay to test for compound auto fluorescence at 590 nm (red) in HepG2 cells (AID 720674)
Method in brief: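 Compound auto-fluorescence is scored relative to Rose Bengal sodium, measured at 540/590 nm in live HepG2 cultures after 1 hr compound contact (37 C, 5% CO2).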

[6] = qHTS assay to test for compound auto fluorescence at 535 nm (green) in HepG2 cells (AID 720675)
[7] = qHTS assay to test for compound auto fluorescence at 460 nm (blue) in HEK293 cells (AID 720678); further: potency means the concentration at half of the fitted maximal effect
Method in brief: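 Blue read-out at excitation 405 nm and emission 460 nm follows overnight compound exposure of HEK293 cells at 37C in 5% CO2. Activity is given as auto fluorescence equivalency to triamterene.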

[8] = qHTS assay to test for compound auto fluorescence at 590 nm (red) in HEK293 cells (AID 720679)
Method in brief: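 Red channel, Ex/Em 540/590nm; signal expressed as equivalency to Rose Bengal sodium. HEK293, 2,000 cells/well, 10% dialyzed FBS; 23 nL compound pinned after 4-5 hr attachment; overnight 37C/5% CO2 before reading.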

[9] = qHTS assay to test for compound auto fluorescence at 535 nm (green) in HEK293 cells (AID 720680)
[10] = qHTS assay to test for compound auto fluorescence at 460 nm (blue) in HEK293 cell free culture (AID 720681); further: potency means the concentration at half of the fitted maximal effect
Method in brief: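 Test compounds were pinned into cell-free culture medium (DMEM with 10% FBS) and fluorescence was read directly at Ex/Em 405/460 nm. Signals were expressed as fluorescence equivalents of triamterene, with DMSO vehicle as control.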

[11] = qHTS assay to test for compound auto fluorescence at 535 nm (green) in HEK293 cell free culture (AID 720682)
Method in brief: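 Compounds were pin-transferred into cell-free DMEM with 10% FBS, and green fluorescence was read at excitation 485 nm and emission 535 nm. Intensities were expressed as fluorescein-equivalent values.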

[12] = qHTS assay to test for compound auto fluorescence at 590 nm (red) in HEK293 cell free culture (AID 720683)
Method in brief: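 Tox21 10K library compounds were pinned into cell-free DMEM with 10% FBS and fluorescence was read at excitation 540 nm. Activity is expressed as Rose Bengal sodium equivalency.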

[13] = qHTS assay to test for compound auto fluorescence at 590 nm (red) in HepG2 cell free culture (AID 720684)
Method in brief: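 Red fluorescence (540 nm excitation, 590 nm emission) was measured after compound transfer into cell-free MEM supplemented with 10% FBS. Values are equivalencies against Rose Bengal sodium.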

[14] = qHTS assay to test for compound auto fluorescence at 460 nm (blue) in HepG2 cell free culture (AID 720685); further: potency means the concentration at half of the fitted maximal effect
Method in brief: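 Compound (23 nL) or DMSO pinned into cell-free MEM with 10% FBS; blue fluorescence read at 405/460 nm excitation/emission, expressed as auto-fluorescence equivalency to triamterene.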

[15] = qHTS assay to test for compound auto fluorescence at 535 nm (green) in HepG2 cell free culture (AID 720686)
[16] = qHTS assay to test for compound auto fluorescence at 460 nm (blue) in HepG2 cells (AID 720687); further: potency means the concentration at half of the fitted maximal effect
Method in brief: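 Cells (2,000/well in MEM with 10% FBS) attached overnight at 37 C, then were exposed to compound or DMSO for 1 hr at 37 C, 5% CO2. Fluorescence read at Ex/Em 405/460 nm, expressed as triamterene-equivalent signal.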

[17] = target: Glucocorticoid receptor (Homo sapiens) (UniProt P04150); assay: qHTS assay to identify small molecule agonists of the glucocorticoid receptor (GR) signaling pathway (AID 720691; active means well fitted activation curve with a large enough effect in the signal ratio in the repeat runs, not every such curve was filed as active; the % refers to the signal ratio)
Method in brief: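 Fluorescence intensity from LiveBLAzer B/G FRET substrate (2 h, room temperature) reports beta-lactamase expression driven by the glucocorticoid response element in GR-bla HeLa cells after 18 h compound exposure at 37 C.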

[18] = target: Glucocorticoid receptor (Homo sapiens) (UniProt P04150); assay: qHTS assay to identify small molecule antagonists of the glucocorticoid receptor (GR) signaling pathway (AID 720692; active means well fitted inhibition curve with a large enough effect in the signal ratio in the repeat runs, not every such curve was filed as active; the % refers to the signal ratio)
Method in brief: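 HeLa GR-bla cells; cmpd + dex 5 nM final, 18 h 37 C; LiveBLAzer B/G FRET substrate 2 h RT; fluorescence intensity read. Antagonist mode, qHTS.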

[19] = qHTS assay for small molecules that induce genotoxicity in human embryonic kidney cells expressing luciferase-tagged ATAD5 (AID 651632); further: nearly all actives have a fitted effect of over 15% in size
Method in brief: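 ATAD5-luc HEK293T, 2,000 cells/well; cpd or DMSO pin-transferred; 16 hr, 37C/5% CO2; Amplite 30 min RT; luminescence.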

[20] = qHTS assay for small molecule disruptors of the mitochondrial membrane potential (AID 720635); further: potency means the concentration at half of the fitted maximal effect
Method in brief: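 HepG2 cells (2,000/well) attached overnight at 37C, then took compound for 1 hr at 37C, 5% CO2. Mito-MPS dye was added for 30 min; fluorescence was read at 490/535 nm (monomers) and 540/590 nm (aggregates).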
Tags describe the fitted curve by direction and shape or compound fluorescence and quenching.

Sequence of Glucocorticoid receptor (Homo sapiens) (P04150 whole entry, looked up): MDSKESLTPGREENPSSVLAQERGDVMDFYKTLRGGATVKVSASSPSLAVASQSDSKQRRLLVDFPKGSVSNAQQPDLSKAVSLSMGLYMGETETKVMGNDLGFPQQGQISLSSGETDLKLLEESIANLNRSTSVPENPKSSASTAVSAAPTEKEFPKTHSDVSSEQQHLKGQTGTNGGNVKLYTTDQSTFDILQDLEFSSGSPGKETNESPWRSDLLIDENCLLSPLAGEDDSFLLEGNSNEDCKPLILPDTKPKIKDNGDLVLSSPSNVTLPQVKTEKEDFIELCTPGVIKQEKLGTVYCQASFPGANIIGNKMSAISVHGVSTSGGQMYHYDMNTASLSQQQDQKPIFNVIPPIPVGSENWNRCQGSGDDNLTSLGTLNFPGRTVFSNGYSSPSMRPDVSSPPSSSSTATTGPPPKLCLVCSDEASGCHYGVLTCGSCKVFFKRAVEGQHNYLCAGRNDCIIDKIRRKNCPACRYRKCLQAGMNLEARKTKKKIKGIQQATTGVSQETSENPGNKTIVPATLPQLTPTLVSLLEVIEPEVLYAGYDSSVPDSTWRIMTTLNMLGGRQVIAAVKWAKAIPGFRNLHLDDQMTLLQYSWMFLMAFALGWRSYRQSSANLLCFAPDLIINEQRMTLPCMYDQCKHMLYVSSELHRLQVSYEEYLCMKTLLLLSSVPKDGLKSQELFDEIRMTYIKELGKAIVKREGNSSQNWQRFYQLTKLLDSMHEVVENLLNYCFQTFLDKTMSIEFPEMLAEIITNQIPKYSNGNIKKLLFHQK

SMILES | Potency [1] | Potency [2] | Potency [3] | Potency [4] | Potency [5] | Potency [6] | Potency [7] | Potency [8] | Potency [9] | Potency [10] | Potency [11] | Potency [12] | Potency [13] | Potency [14] | Potency [15] | Potency [16] | Potency [17] | Potency [18] | Potency [19] | Potency [20]
Sc1nc2ccccc2s1 | inactive | inactive | inactive | inactive | inactive | inactive | inactive | inactive | inactive | inactive | inactive | inactive | inactive | inactive | inactive | inactive | inactive | inactive |  | 
COc1cc(/C=C/c2ccccc2)oc(=O)c1 | inactive | inactive | inactive | inactive | inactive | inactive | inactive | inactive | inactive | inactive | inactive | inactive | inactive |  |  |  | inactive | inactive |  | 
Oc1c(I)cc(Cl)c2cccnc12 | 29.8 µM (active) | 16.8 µM (active) and 19.3 µM (active) |  | inactive | inactive | inactive | inactive | inactive | inactive | inactive | inactive | inactive | inactive | inactive | inactive | inactive |  |  | inactive | 
CCCC1CCC(=O)CC1 |  | inactive | inactive | inactive | inactive | inactive | inactive | inactive | inactive | inactive | inactive | inactive | inactive | inactive | inactive | inactive | inactive | inactive | inactive | inactive
Oc1ccccc1O |  | 43.8 µM (active) and 30.6 µM (active) | inactive | inactive | inactive | inactive | inactive | inactive | inactive | inactive | inactive | inactive |  | inactive |  |  | inactive |  | inactive | inactive
C#CC1(O)CC[C@H]2[C@@H]3CCC4=CCCC[C@@H]4[C@H]3CC[C@@]21C (some centres not stated) |  | inactive and 68.6 µM (active) | inactive | inactive | inactive | inactive | inactive | inactive | inactive | inactive | inactive | inactive | inactive |  | inactive | inactive | inactive |  | inactive | 9.02 µM (active) and 17.2 µM (active)
CC(N=C(NC#N)Nc1ccncc1)C(C)(C)C (configuration not stated) |  | inactive | inactive | inactive | inactive | inactive | inactive | inactive | inactive | inactive | inactive | inactive | inactive | inactive | inactive | inactive | inactive | inactive | inactive | inactive
Cc1cc(C)c(/C=C2\C(=O)Nc3ccccc32)[nH]1 |  | 2.66 µM (active) | inactive | inactive | inactive | inactive | inactive | inactive | inactive | inactive | inactive | inactive | inactive |  |  | inactive |  |  | inactive | 10.6 µM (active)
CCCCCCCCCCCCCCCC[N+](C)(C)CC |  | 26.6 µM (active) and 61.3 µM (active) | 29.8 µM (active) and 24.4 µM (active) | 61.3 µM (active) | inactive | inactive | inactive | inactive | inactive | inactive | inactive | inactive | inactive | inactive | inactive |  |  |  | inactive | 6.68 µM (active) and 27.4 µM (active)
Cc1cc(C(C)(C)C)c(O)c(C)c1Cn1c(=O)n(Cc2c(C)cc(C(C)(C)C)c(O)c2C)c(=O)n(Cc2c(C)cc(C(C)(C)C)c(O)c2C)c1=O |  | inactive | inactive | inactive | inactive | inactive | inactive | inactive | inactive | inactive | inactive | inactive | inactive | inactive |  | inactive | inactive |  | inactive | 9.69 µM (active)
O=c1[nH]c2ccccc2n1CCCN1CCN(C(c2ccccc2)c2ccccc2)CC1 | inactive | inactive |  | inactive | inactive | inactive | inactive | inactive | inactive | inactive | inactive | inactive | inactive | inactive | inactive |  | inactive |  | inactive | 
Cc1cc(=O)oc2cc(O)cc(O)c12 |  | inactive | inactive | inactive | inactive | inactive | 39.8 µM [fluorescent] (active) | inactive | inactive | 39.8 µM (active) | inactive | inactive |  | 39.8 µM [fluorescent] (active) | inactive | 35.5 µM [fluorescent] (active) |  |  | inactive | 61.3 µM (active)
CCc1oc2ccccc2c1C(=O)c1cc(I)c(O)c(I)c1 | 23.7 µM (active) | 26.6 µM (active) |  | 26.6 µM (active) | inactive | inactive | inactive | inactive | inactive | inactive | inactive | inactive | inactive |  | inactive | inactive |  |  | inactive | 
CC(C)=CCC1=C(O)c2ccccc2C(=O)C1=O | 1.53 µM (active) |  | 54.2 µM (active) | 54.2 µM (active) | inactive | inactive | inactive | inactive | inactive | inactive | inactive | inactive | inactive | inactive | inactive | inactive | inactive |  | inactive | 24.2 µM (active)
